Assay results: ChEMBL document CHEMBL3433997, “St. Jude Leishmania screening dataset” (2016)

Tests used:
Assay type in all cases: functional
[1] = target: Solute carrier family 2, facilitated glucose transporter member 1 (Homo sapiens) (UniProt P11166); assay: ST_JUDE_LEISH: Cytotoxicity at 2uM final concentration against transgenic Leishmania Mexicana promastigotes LmGLUT1 that are glucose transport deficient and complemented with the human glucose transporter GLUT1. Activity is measured by DNA content using SYBR green in vitro
[2] = target: Hexose transporter 1 (Plasmodium falciparum) (UniProt O97467); assay: ST_JUDE_LEISH: Cytotoxicity at 2uM final concentration against transgenic Leishmania Mexicana promastigotes LmPfHT that are glucose transport deficient and complemented with the Plasmodium falciparum hexose transporter. Activity is measured by DNA content using SYBR green in vitro
[3] = target: Glucose transporter (Leishmania mexicana) (UniProt O61059); assay: ST_JUDE_LEISH: Cytotoxicity at 2uM final concentration against transgenic Leishmania Mexicana promastigotes LmGT2 that are glucose transport deficient and complemented with the L. Mexicana glucose transporter 2. Activity is measured by DNA content using SYBR green in vitro

Sequence of Solute carrier family 2, facilitated glucose transporter member 1 (Homo sapiens) (P11166 whole entry): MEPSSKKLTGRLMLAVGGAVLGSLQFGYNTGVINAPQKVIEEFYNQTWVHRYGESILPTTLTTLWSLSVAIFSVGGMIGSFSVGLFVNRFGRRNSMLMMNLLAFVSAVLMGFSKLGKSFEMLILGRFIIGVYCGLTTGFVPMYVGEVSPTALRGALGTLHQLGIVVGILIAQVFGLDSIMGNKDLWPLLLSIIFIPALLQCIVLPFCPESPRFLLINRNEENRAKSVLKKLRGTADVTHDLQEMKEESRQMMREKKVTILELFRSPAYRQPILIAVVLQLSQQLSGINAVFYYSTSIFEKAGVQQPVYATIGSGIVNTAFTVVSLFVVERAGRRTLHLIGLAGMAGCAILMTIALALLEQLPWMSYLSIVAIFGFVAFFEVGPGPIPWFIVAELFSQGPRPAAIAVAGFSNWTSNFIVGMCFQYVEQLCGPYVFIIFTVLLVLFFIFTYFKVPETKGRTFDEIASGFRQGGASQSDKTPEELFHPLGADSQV

Row | Compound | inhibition [1] [%] | inhibition [2] [%] | inhibition [3] [%]
1 | CCCCN(C)CC#Cc1ccc2[nH]c(C)c(Cl)c(=O)c2c1 | 3.48 | 3.22 | 2.37
2 | Clc1cc(Nc2ncnc3sc(C#Cc4ncc[nH]4)cc23)ccc1OCc1ccccn1 | -0.91 | 5.1 | -0.27
3 | Cc1ccc(C(=O)NC2C(=O)NC2c2ccccc2)c(C)c1 (centres undefined) | 3.72 | 4.84 | 2.37
4 | O=C(Nc1ccc(S(=O)(=O)N2CCCCC2)cc1)c1cc(-c2ccccc2O)n[nH]1 | 11.8 | 12 | 10.8
5 | O=C(Nc1ccc([N+](=O)[O-])cc1Br)c1cc2ccccc2nc1Cl | 8.95 | 8.73 | 7.12
6 | COc1ccc2nccc([C@@H](O)CN3CCC(NC(=O)c4cc5cccnc5[nH]4)CC3)c2c1 | 5.47 | 3.5 | -0.32
7 | O=C(NCCN1CCCc2ccccc21)C1CCN(c2nc(-c3ccc(Cl)cc3)no2)CC1 | 1.63 | 2.11 | -2.23
8 | COc1ccc(CNCc2ccc(-c3ccc(CNCCc4ccccc4)cn3)cc2)cn1 | 0.68 | -0.51 | 1.46
9 | CN1CCC(NCc2cccc(-c3ccc(S(=O)(=O)NCc4ccccc4)cc3)c2)CC1 | 8.1 | 7.9 | 10.3
10 | CC(C)(C)OC(=O)Nc1cccc(-c2csc(NC(=N)N)n2)c1 | 0.85 | 0.42 | -0.52
11 | COc1cc(CCNC(=O)Cc2ccc3ccccc3c2)ccc1OCc1ccccc1 | 1.9 | 1.88 | 0.92
12 | O=S(=O)(NCCN1CCCC1)c1ccc(-c2cccc(CNCc3ccccc3)c2)s1 | -2.31 | -2.12 | -2.89
13 | COc1ccc2nccc([C@@H](O)CN3CCC(NCCOc4cc(C(F)(F)F)ccc4F)CC3)c2c1 | 21.5 | 33.3 | 14.4
